# KDM5B inh: inhibitors of human KDM5B histone demethylase | Q9UGL1 | KDM5B demethylase, FDH-coupled NADH fluorescence (FDH is formaldehyde dehydrogenase) | Potency, µM (titrated, usually from 57.7 µM), hits mostly inhibitors | 220,000 compounds, 2.6% hits | AID 1347165; active = well fitted inhibition curve with a large enough effect; also: 0% is about no effect; nearly all actives have a fitted effect of over 70% in size
#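 KDM5BΔAP (200 nM final) in 50 mM HEPES pH 7.5, 0.01% Tween-20 was preincubated 10 min at RT with compound over a concentration range. Substrate mix (H3K4me3 12.5 µM, α-KG 25 µM, Fe²⁺, ascorbate, NAD⁺, FDH) was added, and NADH fluorescence change over 30 min gave dose-response curves.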
# Numbers without * were called inactive; i = inactive. This excerpt belongs to a sample that is enriched for hits. Potency is read from the fitted curve at half-maximal effect.
SMILES,KDM5B inh
Cc1ccc(C(=O)N2CCN(c3cc(-c4ccc(Cl)cc4)[nH]n3)CC2)cc1F,i
Cc1ccc2c(=O)cc(C(=O)NCC(c3ccc(C)o3)N3CCC(C)CC3)oc2c1 (centres undefined),i
COc1ccc(C(=O)Nc2oc3ccccc3c(=O)c2-c2cccc(C)c2)cc1,i
Cc1nc2ccccc2nc1SC(C)C(=O)Nc1ccccc1C(F)(F)F (centres undefined),i
Cc1ccc(CN(C(=O)c2ccco2)c2ccc(CC(=O)N3CCOCC3)cc2)cc1,i
CCCN1CCN(C(=O)c2cccc(C(F)(F)F)c2)CC1,i
COC(=O)c1cc(OC(=O)c2cc3ccccc3o2)cc(C(=O)OC)c1,i
COc1ccc(C(=O)N2CCc3c(nc4cc[nH]n4c3=O)C2)c(C)c1,28.2µM*
COc1ccc(NC(=O)C2CCN(c3cnccn3)CC2)cc1Cl,i
Cc1nn2c(c1-c1ccccc1C(C)C)N(C(=O)C1CCOCC1)CCC2,i
Cc1cc(Nc2cccc([N+](=O)[O-])c2)c2cc(Cl)ccc2n1,i
CCN(CC)C(=O)CN1C(=O)N(c2ccc(C)c(F)c2)S(=O)(=O)c2ccccc21,i
COCCn1cnc2ccc(-c3ccccc3C)nc2c1=O,i
Cc1ccn(CC(=O)N[C@@H]2CN(c3ncccn3)C[C@H]2CO)n1,i
Cc1ccc(NC(=O)CSc2ncc3c(n2)-c2ccccc2N(Cc2cccc(F)c2)S3(=O)=O)cc1F,i
CC(=O)c1cc(F)c(N2CCN(C(=O)c3cccc(F)c3)CC2)cc1C,i
NC(=O)c1cccc(Oc2ccc([N+](=O)[O-])c3cnccc23)c1,i
Clc1ccc2nc(Nc3ccccc3Cl)nc(-c3ccccc3)c2c1,i
CC(C(=O)Nc1ccc(F)cc1)n1nnc2sc(-c3ccccc3)cc2c1=O (centres undefined),i
CC(C)CNC(=O)c1ccc2c(c1)NC(C)(COCC1CC1)CO2 (centres undefined),39.8µM*
COc1ccc(-c2c(C)oc3cc(OCC(=O)Nc4ccc(OC)cc4OC)ccc3c2=O)cc1,i
CN1C[C@@H](NC(=O)Nc2ccccc2)C[C@H]1c1nc(-c2ccc(F)cc2)no1,i
COc1ccccc1CN1CCc2nc(C(=O)Nc3cccc(C(F)(F)F)c3)oc2CC1,35.5µM*
COc1ccccc1C(=O)N1CCc2nc(C3CC3)nc(-c3ccc(Cl)cc3)c2C1,i
Cn1cccc1C(=O)N1CC[C@@H]2CN(S(C)(=O)=O)[C@@H]2C1,i
SMILES,KDM5B inh
O=C(c1ccccc1Cl)N1CCc2nc(-c3ccccc3)nc(-c3ccc(Cl)cc3)c2C1,i
COc1cccc(-c2noc(-c3ccc(N4CCCC(CO)C4)nc3)n2)c1OC (centres undefined),31.6µM*
CN(C)C(=O)N1CCCC(c2nc(-c3ccc4nc[nH]c4c3)no2)C1 (centres undefined),i
CCN(CC)S(=O)(=O)c1ccc2c(c1)N(CC(=O)Nc1c(C)cc(C)cc1C)C(=O)C1CCCN21 (centres undefined),i
C(=N\Nc1nccc(-c2cccnc2)n1)/c1ccccc1,i
COc1ccc(OC)c(CN2CCC3(CC2)OC(=O)N(Cc2cccnc2)C3(C)c2ccccc2)c1 (centres undefined),i
Cc1ccccc1C(=O)N1CCC(C(=O)Nc2ccc(C(C)C)cc2)CC1,i
Cc1ccc(C)c(/C(O)=C2\C(=O)C(=O)N(c3nnc(C)s3)C2c2ccc(Br)cc2)c1 (centres undefined),i
CC(O)c1cc2n(n1)CCN(Cc1cc(=O)n3nc(C4CC4)sc3n1)C2 (centres undefined),25.1µM*
F[C@@H]1CN(C2CCC2)C[C@@H]1OCc1nc2ccncc2[nH]1,i
O=C(CCn1c(=O)c2ccccc2n(Cc2ccccc2)c1=O)NC1CCN(Cc2ccccc2)CC1,i
O=C(c1ccsc1)N1CCC(c2nc(C3CCOCC3)no2)CC1,i
COc1cc(NC2c3ccccc3C(=O)N2Cc2ccccc2Cl)cc(OC)c1 (centres undefined),i
O=C(N[C@H]1C[C@H]2C(=O)NC[C@@H](CCC(=O)N3CCN(c4ccccn4)CC3)N2C1)c1ccccc1,25.1µM*
COCCn1c(SCC(=O)Nc2ccc(OC)c(S(N)(=O)=O)c2)nc2ccccc2c1=O,i
CCOc1cc2c(cn1)NCCN(Cc1ccccc1O)C2,35.5µM*
CC(C)c1ccc(CC(=O)N2CCCc3ncc(C(=O)Nc4cccc(Cl)c4)cc32)cc1,28.2µM*
COc1ccc(CN2CCCC3(CC(Cc4ccccc4)=NO3)C2)cc1 (centres undefined),i
COCCNC(=O)[C@H](CSCc1ccccc1)N1Cc2ccccc2C1=O,i
O=C(O)c1ccc(CC2CCN(C(=O)CCn3cccc3)C2)cc1 (centres undefined),i
Cc1noc2ncnc(SCc3ccc(C(F)(F)F)cc3)c12,i
Cc1nc2ncccn2c1C(=O)N[C@H]1[C@H]2CCO[C@H]2[C@@H]1N(C)C,31.6µM*
CCn1ncc(CN2CCCC(c3nc(C(C)C)no3)CCNC(=O)CC2)c1C (centres undefined),i
O=C(Nc1ccc(Cl)cc1Cl)N1CCc2[nH]c3ccc(F)cc3c2C1,31.6µM*
CNc1nccc(N2CCC(CC(=O)NCCOC)CC2)n1,i
SMILES,KDM5B inh
CCOc1ccc(-c2cc(C(=O)N3CCN(c4cc(Cl)ccc4C)CC3)c3ccccc3n2)cc1,i
O=C(O)c1cc(-c2ccc3c(c2)OCO3)nc2ccc(Br)cc12,i
CCCNC(=O)O[C@@H]1CC[C@]2(C)C(CC[C@@H](O)[C@H]2CC(=O)NCc2ccc(F)cc2)[C@]1(C)CO (some centres undefined),i
COc1ccc(-c2noc([C@@H](C)NC(=O)COc3ccccc3)c2C(=O)O)cc1,i
CCOc1ccc(C2Cn3nnc(-c4nc(-c5cccc(Br)c5)no4)c3CO2)cc1 (centres undefined),i
Cc1ccc(C(=O)N2CCC(N3CCCC3=O)CC2)cc1O,i
O=C(NCCn1ccn2nc(-c3ccc(F)cc3)cc2c1=O)c1ccc(F)c(Cl)c1,i
O=c1[nH]cnc2ncc(-c3ccc(O)cc3)nc12,i
O=C(NCCc1c[nH]c2ccccc12)c1cc(Cl)cc(Cl)c1,i
Cc1cnc(CN2CCC3(CC2)CCN(C(=O)Cc2cccnc2)CC3CO)[nH]1 (centres undefined),i
Cc1ccc(C(=O)N2CCN(c3nnc4cccc(C)n34)CC2)cc1F,28.2µM*
CCCNC(=O)C1COC2(CCN(C(=O)CC(C)(C)C)CC2)N1C(=O)c1cccc(OC)c1 (centres undefined),i
COCCn1c(C)nnc1-c1cc(-c2ccc(OC)c(OC)c2)ccn1,31.6µM*
Cc1ccc(-c2cc3c(=O)n(CCNC(=O)c4ccc(N(C)C)cc4)ccn3n2)c(C)c1,28.2µM*
CN(C)c1ccc(C(=O)N2CCN(S(C)(=O)=O)[C@H](C(=O)N[C@H](Cc3c[nH]c4ccccc34)C(N)=O)C2)cc1,i
O=C(NC1CCCCC1)N1CCC2(CC1)CC(N1CCN(c3ccccn3)CC1)CCO2 (centres undefined),i
FC(F)(F)c1nc(SCc2ccc(Cl)cc2Cl)n[nH]1,i
COCCCn1c(=N)c(S(=O)(=O)c2ccccc2)cc2c(=O)n3cc(C)ccc3nc21,i
O=C(c1ccc(F)cc1)N1CCN(c2nnc3ccccn23)CC1,28.2µM*
Cc1ccccc1-c1cc(-c2ccc(=O)[nH]c2)c2cncn2c1,35.5µM*
CCOC(=O)CNC(=O)CN1C(=O)CC(c2ccco2)Sc2ccccc21 (centres undefined),i
CC(C(=O)NCc1ccc(F)cc1F)C1CCOCC1 (centres undefined),i
COc1nccnc1NC1CCNCC1,15.8µM*

# Source: PubChem BioAssay
